Measured values published in PubChem BioAssay (NCATS).
Inconclusive results are not listed. Where a call stands in place of a potency, no number is given. Active and inactive are the calls of the source. Calls come from the whole dose curve; as a rule, active = well fitted inhibition curve with a large enough effect; inconclusive = small, poorly fitted or top-dose-only effect, or effect the other way; inactive = flat fitted curve, though single readings scatter.

What follows are compounds tested against ATP-dependent 6-phosphofructokinase (Trypanosoma brucei brucei) (UniProt O15648) (assay: qHTS Assay to Find Inhibitors of T. brucei phosphofructokinase: hit validation (AID 492961)). Settings: T. brucei PFK, ADP-Glo luminescence; series mostly up to 51.4 µM.
Sequence of ATP-dependent 6-phosphofructokinase (Trypanosoma brucei brucei) (O15648 whole entry, looked up): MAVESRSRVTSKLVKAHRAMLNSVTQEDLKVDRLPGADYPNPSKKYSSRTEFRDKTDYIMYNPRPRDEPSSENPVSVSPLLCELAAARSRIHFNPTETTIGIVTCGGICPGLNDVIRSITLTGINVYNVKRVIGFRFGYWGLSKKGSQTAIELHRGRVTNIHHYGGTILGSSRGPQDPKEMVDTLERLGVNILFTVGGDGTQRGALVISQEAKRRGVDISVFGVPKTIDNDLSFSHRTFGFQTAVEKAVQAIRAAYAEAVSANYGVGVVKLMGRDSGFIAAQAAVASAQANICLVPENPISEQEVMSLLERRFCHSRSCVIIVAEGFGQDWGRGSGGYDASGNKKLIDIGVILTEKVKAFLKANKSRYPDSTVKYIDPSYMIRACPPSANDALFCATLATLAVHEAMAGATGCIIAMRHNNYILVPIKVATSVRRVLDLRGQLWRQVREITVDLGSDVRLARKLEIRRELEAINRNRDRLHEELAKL
In short: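 ADP-Glo luminescence read-out of ADP formed by 1.25 nM PFK from 0.1 mM ATP and 0.5 mM F6P (TEA pH 8.0, 45 min, RT). Compounds titrated; activity normalized to no-enzyme and full-enzyme controls.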
Potency is the fitted concentration of half-maximal effect.

SMILES | Potency
CNS(=O)(=O)Cc1ccc2[nH]cc(CCN(C)C)c2c1 | inactive
COc1ccc(-c2ccc3cc(C(=O)O)ccc3c2)cc1C12CC3CC(CC(C3)C1)C2 | 15.8 µM (active)
Nc1[nH]c(=O)ncc1F | inactive
CCn1cc(C(=O)O)c(=O)c2cc(F)c(N3CCNCC3)cc21 | inactive
O=C(O)c1cn(C2CC2)c2cc(N3CCNCC3)c(F)cc2c1=O | inactive
Cc1ccnc2c1NC(=O)c1cccnc1N2C1CC1 | inactive
CCOC(=O)[C@H](CCc1ccccc1)N[C@H]1CS[C@H](c2cccs2)CN(CC(=O)O)C1=O | inactive
Cc1oc(=O)oc1CN1CCN(c2cc3c(cc2F)c(=O)c(C(=O)O)c2n3C(C)S2)CC1 (stereo not given) | inactive
O=C(O)c1cc(=O)[nH]c(=O)[nH]1 | inactive
CCOc1cc(N)c(Cl)cc1C(=O)NCC1CN(Cc2ccc(F)cc2)CCO1 (stereo not given) | inactive
CCCCOc1ccc(CC(=O)NO)cc1 | inactive
Oc1c(Cl)cc(Cl)c2cccnc12 | inactive
CN(CCOc1ccc(CC2SC(=O)NC2=O)cc1)c1ccccn1 (stereo not given) | inactive
Nc1nc(N)nc(-c2cc(Cl)ccc2Cl)n1 | inactive
COC(=O)Nc1nc2ccc(Sc3ccccc3)cc2[nH]1 | inactive
COc1cc(NCc2ccc3nc(N)nc(N)c3c2C)cc(OC)c1OC | inactive
COc1cc2c(Nc3ccc(Br)cc3F)ncnc2cc1OCC1CCN(C)CC1 | inactive
CC(N)C12CC3CC(CC(C3)C1)C2 (stereo not given) | inactive
CN1CCCC(n2nc(Cc3ccc(Cl)cc3)c3ccccc3c2=O)CC1 (stereo not given) | inactive
CC(=O)Oc1ccccc1C(=O)Nc1ncc([N+](=O)[O-])s1 | inactive
